To fix the notation:
B1: VH:VL chains; a variant is named by its letters at X, in order (parent)
chain 1: QVQLVQSGAEVKKPGASVKVSCKASGYTFTDYXMHWVRQAPGQGLEWMGXVNPNXXXTTYNQKFEGRVTMTTDTSTSTAYMELRSLRSDDTAVYYCARXNXLDXWGQGTTVTVSS
chain 2: DIQMTQSPSSLSASVGDRVTITCSVSSSVSSIYLHWYQQKPGKAPKLLIYSTSNLASGVPSRFSGSGSGTDFTLTISSLQPEDFATYYCQVYSGYPLTFGGGTKVEIK

Some of the results follow. The hit rate among all sequences tested is not known here.

Variants of B1 are the subject of this experiment. Nature of the experiment: yeast display scFab, FACS + sequencing. As to conditions: with MET. Put shortly:
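Antigen binding was called positive for sequences present in both antigen-positive samples and negative for those present only in the input. These calls came from deep sequencing, in two replicates, of round-3 sorted and input populations from a heavy-chain CDR mutant scFab yeast surface library. The library was first enriched twice magnetically on HGFR-Fc-coated Protein A beads and then by FACS, gating the top 50% antigen-positive cells after 3 h labelling at room temperature with 1 nM HGFR-Fc plus anti-Myc in PBSB with 1% milk.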
Consider SEGTGSSV, for which the antigen binding call is recorded as “no binding”. The result for DGGKNAGV reads “no binding”; that for DTGTGDAA, “no binding”; that for YKTKSDGV, “no binding”. The result for YEKETAGV reads “no binding”; that for VKGESAGV, “no binding”; that for YKKRGAGV, “binds”. The result for DKAGGAGV reads “no binding”; that for YKTGGAGV, “binds”; that for YKARGAGV, “binds”.

With YKGEGDGV, the antigen binding call is reported as “no binding”. The result for VKARGAGV reads “binds”; that for VKARSAGV, “no binding”; that for YKTGGDGV, “no binding”. The result for YKTGDDGV reads “no binding”.

Turning to FEAESYGV, the antigen binding call is recorded as “no binding”. For FKARGSGV, the antigen binding call is recorded as “binds”. The result for FKAGSSGV reads “no binding”.

As for FKATTSGA, the antigen binding call is listed as “no binding”.

VAGTDAGA: the antigen binding call is “no binding”. Turning to YRRRGDAA, the antigen binding call is recorded as “binds”.

Regarding YRRGSFAA, the antigen binding call is “binds”. Turning to YRRRGYAA, the antigen binding call is on record as “binds”.

Turning to SREGGFAA, the antigen binding call is “no binding”. With SRKGGDAA, the antigen binding call is reported as “no binding”.

As to YRRRGVAA, the antigen binding call is recorded as “binds”.

With VGGGASGV, the antigen binding call is “no binding”. The result for FTGRAYGF reads “no binding”; that for VAGRSDLV chain 1 R67H, “no binding”. Take DAKEGAGD: the antigen binding call is recorded as “no binding”.

In the case of VTGEDDWD, the antigen binding call is recorded as “no binding”. In the case of VGGGNAGD, the antigen binding call is “no binding”. The result for YRRRGAAA reads “binds”. The result for YRRRGYVA reads “binds”. The result for YRRRGAVA reads “binds”; that for YREGGFAA, “no binding”; that for YRRRGFAA, “binds”.

On to VRAGADVY, for which the antigen binding call is “no binding”. The result for YGETGDSV reads “no binding”. As for FTETGFGA, the antigen binding call was “no binding”. As to YRRRGFVA, the antigen binding call was “binds”. The result for YRERGSAD reads “binds”; that for FRERGSAD, “binds”; that for VRERGSAD, “binds”. The result for YRERDSAD reads “no binding”. Turning to YAEGDAAD, the antigen binding call is “no binding”. The result for YRERGAAD reads “binds”; that for VEGTSDVV, “no binding”; that for DTTGSAVA, “no binding”. The result for YKGGGYGA reads “binds”; that for VKGGGFGA, “no binding”; that for FKGGGFGA, “no binding”. The result for YEGGGDGA reads “no binding”; that for YKGGSAGA, “binds”; that for YKGEADGA, “no binding”. Regarding YTGATAGA, the antigen binding call was “no binding”. The result for YKGGGAGA reads “binds”; that for VKGGGYGA, “no binding”. The result for YRRRGAWF reads “binds”.

In the case of YRTRGSGF, the antigen binding call is given as “binds”. For the variant YRRRGAGF, the antigen binding call is “binds”. The result for YRRRGSGF reads “binds”. The result for FTKASYVY reads “no binding”; that for VEARGDWV, “no binding”; that for STRKSYAA, “no binding”. The result for STKAASWV reads “no binding”. As to FTGGDALA, the antigen binding call is reported as “binds”. The result for FRERGDGA reads “no binding”. The result for YRERGALA reads “binds”. Turning to FRERGYGA, the antigen binding call is “no binding”.

For the variant FRERGALA, the antigen binding call is recorded as “binds”. The result for STGTGALA reads “no binding”; that for YRERGAAA, “binds”; that for VTGGDALA, “no binding”. The result for YRERNAAA reads “no binding”; that for SGRGNSVD, “no binding”. The result for VEEEGDVA reads “no binding”. In the case of STEEGDWV, the antigen binding call was “no binding”. The result for AEGTNAGD reads “no binding”; that for VETGNDAV, “no binding”.

Consider FRERNAAA, for which the antigen binding call is “no binding”. The result for FRERGAAA reads “binds”; that for YRERGSAA, “binds”; that for FRGRGALA, “binds”. For the variant FEEGTDWY, the antigen binding call was “no binding”. The result for DGGKNDAV reads “no binding”. The result for YRARSFGD reads “no binding”; that for YRAGGAGY, “binds”; that for YRARSFGS, “binds”. The result for YRAGGFGY reads “binds”; that for YAAGSFGY, “no binding”. As to DRAGDAGY, the antigen binding call is reported as “no binding”.

Take YRAGGFGS: the antigen binding call is given as “binds”. The result for YGETGFGS reads “no binding”; that for SRARDFGY, “no binding”; that for SEARSSGF, “no binding”. The result for YATEAFSD reads “no binding”; that for YAKGDDAS, “no binding”; that for DEGGGDGA, “no binding”. The result for DAGKSDWY reads “no binding”.

On to YAEESDVA, for which the antigen binding call was “no binding”.

Turning to DTGTGALV, the antigen binding call was “no binding”. The result for YRAGGYGY reads “binds”; that for YRARGYVY, “no binding”; that for YRAGGVGS, “binds”.

For the variant YRARGAGY, the antigen binding call was “binds”. The result for YRARGSGY reads “binds”; that for DTKAADWY, “no binding”; that for VKEGGDVV, “no binding”. The result for YKRESAAV reads “binds”; that for YGRTSAAV, “no binding”. The result for YKRESSSV reads “binds”; that for VEGTSSSV, “no binding”; that for YERESAAV, “no binding”. As for YKGKDSSV, the antigen binding call is “binds”. The result for YAGKDDWV reads “no binding”; that for FEGGTDVV, “no binding”. The result for YKGRGAGF reads “binds”; that for YKGRGYGF, “no binding”.

On to YKGRGSAF, for which the antigen binding call is reported as “binds”.

Take YKGRGAAF: the antigen binding call is “binds”. The result for DAGRSDLV chain 1 R67H reads “no binding”; that for SAGEGDVY, “no binding”; that for FAKEGFWD, “no binding”.

Turning to VRTADVGV, the antigen binding call is “no binding”. The result for VRTRGSGV reads “binds”; that for VETRSSSV, “no binding”. Consider VRERGDGV, for which the antigen binding call is “no binding”. For VETEGSGV, the antigen binding call is on record as “no binding”. On to VRTRSSGV, for which the antigen binding call is “binds”. The result for DGGTNAGD reads “no binding”.

In the case of YREKGSSA, the antigen binding call is given as “binds”.

Take YTEKGVGV: the antigen binding call is “no binding”. The result for DREEGSSA reads “no binding”; that for YTTGGSSA, “no binding”.

On to VAEKGSSA, for which the antigen binding call is on record as “no binding”. The result for YREKGSSV reads “binds”; that for DATGGSSV, “no binding”; that for YRTGGSSV, “binds”. In the case of DTKRTAVA, the antigen binding call is “no binding”. The result for ATTKSAGD reads “no binding”. The result for YRGKDVGV reads “binds”; that for YRRGGVGV, “binds”. The result for YRRGGFGV reads “binds”; that for DARGGFGV, “no binding”. YRRGSVGV: the antigen binding call is recorded as “no binding”. For DREEGVGV, the antigen binding call is “no binding”. The result for YRRGGAGV reads “binds”; that for VEGGGDVV, “no binding”; that for SEEEGASV, “no binding”. On to YAARGAWD, for which the antigen binding call is recorded as “no binding”. The result for YKARGAWD reads “binds”; that for YKAGGAWD, “binds”. The result for DKEGGSLV reads “no binding”; that for YKARGSLY, “binds”; that for YKGRAALY, “no binding”. The result for SKERGSLV reads “no binding”; that for YKGRGSLY, “binds”. For YKARGSLV, the antigen binding call is “binds”. For YKGRGALY, the antigen binding call is given as “binds”.

For the variant ATGRADWA, the antigen binding call is “no binding”. The result for VTETGDSV reads “no binding”; that for YTGEDDVY, “no binding”; that for YTGTSAGD, “no binding”. The result for YRGKASGD reads “binds”; that for YAGKSAGD, “no binding”; that for YRGKAAGD, “binds”. The result for FRRKDDWA reads “no binding”. On to YRRRGYWA, for which the antigen binding call is “binds”.

Regarding YRRRGAWA, the antigen binding call is “binds”.

For the variant FRRRGAWA, the antigen binding call was “binds”. As for YRRRGSWA, the antigen binding call is “binds”.

On to ATGEDDVY, for which the antigen binding call is “no binding”. In the case of DEGGTDGY, the antigen binding call was “no binding”.

For FARKGDGV, the antigen binding call is “no binding”. The result for YRRRGDWA reads “binds”; that for YRREGDWA, “no binding”; that for YRRRGVWA, “binds”. The result for SARRGDWA reads “no binding”; that for DATGGDGV, “no binding”. For FRRGGSAF, the antigen binding call is given as “binds”. As to FARGGDAV, the antigen binding call was “no binding”.

Consider FAGRGALD, for which the antigen binding call is given as “no binding”. The result for FRRRGALD reads “binds”.

In the case of FRRRGAAD, the antigen binding call is given as “binds”. The result for FRRRGAVD reads “binds”. Regarding FARKSYGA, the antigen binding call is given as “no binding”. The result for AETKGDGV reads “no binding”; that for YGTATFLV, “no binding”.

VRTKDFSY: the antigen binding call is “no binding”.

For FGATSFSV, the antigen binding call is “no binding”.

Turning to FAGGDYGS, the antigen binding call is reported as “no binding”. Consider DTAGDAVV, for which the antigen binding call is reported as “no binding”.

Turning to YRRRGSAD, the antigen binding call is reported as “binds”.

On to FARGGSAD, for which the antigen binding call is recorded as “no binding”. The result for FRRRGSAD reads “binds”. The result for FRRGGSAD reads “binds”; that for DARGGSAD, “no binding”; that for DRAGDSVD, “no binding”. The result for YRRKGSVD reads “binds”; that for YRAGDSVD, “binds”. In the case of YRAKGSVD, the antigen binding call is recorded as “binds”. Turning to YKGKGSVV, the antigen binding call is recorded as “binds”. The result for YAGTGAVA reads “no binding”; that for YTTGGAVA, “no binding”; that for FKGKGAVA, “no binding”. Consider YKTRSAVA, for which the antigen binding call is on record as “binds”. The result for VKGAGSVV reads “no binding”; that for YKGKGAVA, “binds”; that for SKGKGAVA, “no binding”.

In the case of YKTGNDVA, the antigen binding call was “no binding”. The result for FKGRGAVD reads “binds”.

The values above are taken from the emibetuzumab library of Makowski et al. (2022).
